Bioassay records: PubChem, National Center for Advancing Translational Sciences (NCATS)
ELG1 genotox: qHTS screen for small molecules that induce genotoxicity in human embryonic kidney (HEK293T) cells expressing luciferase-tagged ELG1 | 1.3% of 330,000 active | AID 504466, 2011 | Potency, µM (series often up to 46 µM), for inactives: top-dose activity change, positive = activation, most hits filed as activators | HEK293T ELG1-luciferase reporter, luminescence, 16 h; also: % of control where 0% means no effect; nearly all actives have a fitted effect of over 60% in size
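Step 1: seed 2,000 HEK293T ELG1-luciferase cells per well. Step 2: add compound or DMSO, incubate 16 hr at 37 °C. Step 3: ONE-Glo, 30 min at room temperature, read luminescence.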
Rab9 prom act: qHTS Assay for Rab9 Promoter Activators | Potency, µM (top dose mostly 9.22 µM), for the others: top-dose activation, negative = inhibition, most hits filed as activators | 2.8% of 320,000 active | Huh7 Rab9 promoter-luciferase reporter, luminescence, 24 h; also: % of control where 0% means no effect; nearly all actives have a fitted effect of over 60% in size
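Measured in stably transfected Huh7 cells bearing a Rab9 promoter–luciferase construct: 24 h compound treatment at 37 °C, followed by luminescence detection.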
NPC1 prom act: qHTS Assay for NPC1 Promoter Activators | Potency, µM (titrated, usually from 9.22 µM), without a hit: at the top dose activation, most hits filed as activators | 2.4% of 320,000 active | Huh7 NPC1 promoter luciferase reporter, 24 h | AID 485313, 2010; also: % of control where 0% means no effect; nearly all actives have a fitted effect of over 60% in size
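Huh7 cells stably carrying NPC1 promoter–luciferase, plated in Opti-MEM with 10% FBS for 2 h, were exposed to compound in DMSO for 24 h at 37 °C; luciferase reagent was added for 10 min and luminescence read.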
p53 reactivator: qHTS assay for re-activators of p53 using a Luc reporter; H1299 p53-A138V BP100-luciferase reporter, luminescence, 24 h; Potency, µM (top dose mostly 92.2 µM), for the others: at the top dose activity change, positive = activation, most hits filed as activators; 0.063% of 320,000 active; AID 504706, 2011; also: % of control where 0% means no effect; nearly all actives have a fitted effect of over 45% in size
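H1299 (p53-null), stable ts p53-A138V + BP100-Luc; 1000 cells/well, Opti-MEM/10% FBS; cpd 4 pt, 1:5; 24 h, 37 deg C, 5% CO2; detection reagent 10 min RT; luminescence.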
FLuc counter: qHTS profiling assay for firefly luciferase inhibitor/activator using purifed enzyme and Km concentrations of substrates (counterscreen for miR-21 project) | AID 588342, 2011 | 6.9% of 360,000 active | Potency, µM (highest dose often 57.5 µM), inactives show at the top dose activity change, negative = inhibition, most hits filed as inhibitors | purified FLuc, Km substrates, luminescence inhibition | Luciferin 4-monooxygenase (Photinus pyralis), P08659;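 also: plate controls were vehicle for no effect and reference inhibitor for full effect; nearly all actives have a fitted effect of over 55% in size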
Target sequence (P08659 whole entry, looked up): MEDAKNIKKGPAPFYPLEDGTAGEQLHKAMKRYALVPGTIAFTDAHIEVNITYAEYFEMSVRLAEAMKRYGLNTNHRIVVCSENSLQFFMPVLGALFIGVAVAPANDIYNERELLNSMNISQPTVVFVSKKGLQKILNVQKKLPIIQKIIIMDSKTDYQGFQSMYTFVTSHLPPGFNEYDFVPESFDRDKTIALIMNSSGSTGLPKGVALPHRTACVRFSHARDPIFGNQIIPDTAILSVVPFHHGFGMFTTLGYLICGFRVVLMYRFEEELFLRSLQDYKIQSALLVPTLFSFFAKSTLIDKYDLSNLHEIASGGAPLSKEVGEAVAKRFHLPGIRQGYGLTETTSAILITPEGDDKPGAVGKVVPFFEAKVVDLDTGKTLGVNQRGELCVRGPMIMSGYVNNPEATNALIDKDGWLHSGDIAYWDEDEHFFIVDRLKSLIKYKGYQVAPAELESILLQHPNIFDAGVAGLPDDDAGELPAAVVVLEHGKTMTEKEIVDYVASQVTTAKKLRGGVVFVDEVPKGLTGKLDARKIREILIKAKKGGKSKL
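Purified P. pyralis luciferase, 10 nM final, with Km-level 10 uM D-luciferin and 10 uM ATP in 50 mM Tris acetate pH 7.5, 10 mM Mg acetate, 0.01% Tween-20, 0.05% BSA; 6-point qHTS titration about 60 µM downward; luminescence read.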
SMN2 splice enh: qHTS Assay for Enhancers of SMN2 Splice Variant Expression; 2.8% of 210,000 active; Potency, µM (top dose mostly 46.1 µM), without a hit: top-dose activity change, positive = activation, most hits filed as activators; HEK293 SMN2-luciferase splicing reporter, luminescence, 30-36 h; AID 1458, 2008; also: % of control where 0% means no effect; nearly all actives have a fitted effect of over 55% in size
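qHTS luciferase splicing reporter: luminescence rises when SMN2 exon 7 is included in transfected HEK293 cells. Compound exposure lasted 30-36 h at 37C, with 4.5 mM final sodium butyrate as control, followed by a ONE-Glo read.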
Numbers without * were called inactive; ? = inconclusive; . = no result shown; [ ] = another dose, or the depositor's remark. Shown are actives, neighbours in structure and some others; about 7.4% of the full set was active somewhere. Calls follow the shape of the dose curve; as a rule, active = well fitted curve in the direction sought with a large enough effect; inconclusive = small, poorly fitted or top-dose-only effect, or another doubt; inactive = no such curve, though single readings can be large; an effect the other way counts as inactive or inconclusive. Potency is read from the fitted curve at half-maximal effect.

SMILES	ELG1 genotox	Rab9 prom act	NPC1 prom act	p53 reactivator	FLuc counter	SMN2 splice enh
O=C(Nc1ccc(N2CCOCC2)c(Cl)c1)c1ccccc1F	5.2µM*	3.5µM*	3.2µM*	?	9.5µM*	24%
COC(=O)c1ccc(NC(=O)CCc2c(C)nn(-c3ccc(N4CCOCC4)nn3)c2C)cc1	.	.	.	.	19µM*	.
COc1ccc(Cl)cc1NC(=O)Nc1ccc(C(=O)N2CCCC2)cc1	-6%	19%	20%	11%	21µM*	.
O=C(O)c1ccc(COc2ccccc2Cl)cc1	2%	24%	14%	15%	21µM*	12%
COc1ccc(OCc2ccc(C(=O)O)cc2)cc1	12%	?	?	4%	6.7µM*	5µM*
O=S(=O)(O)[C@@H](CO)c1ccccc1 (tested in a mixture with another compound)	.	.	.	.	.	-6%[9.22 µM]
O=C(N/N=C/c1ccc(OC(=O)c2cccs2)cc1)c1ccccn1	7.3µM*	3.2µM*	2.5µM*	?	1.5µM*	.
C=CCN=c1scc(-c2ccc3c(c2)NC(=O)CO3)n1/N=C(\C)c1ccccn1	-7%	-39%	-33%	1%	6%	-65%
COc1cc(Cl)c(C)cc1NC(=O)c1cnn(-c2ccc(C)cc2)c1-n1cccc1	.	.	.	.	0%	.
O=C(COc1ccccc1[N+](=O)[O-])N/N=C/c1cccc(OC(=O)c2ccc3c(c2)OCO3)c1	?	1%	5%	?	-14%	?
Cc1ccc(C(=O)COC(=O)c2cccc(O)c2)s1	2%	4%	15%	13%	0.43µM*	.
CC1CCN(S(=O)(=O)c2ccc3c(c2)oc(=O)n3CC(=O)NCc2ccc(F)cc2)CC1	.	.	.	.	?	-79%
COc1ccc2c(CNCCc3cccs3)c(C(=O)O)n(Cc3ccccc3)c2c1	.	.	.	.	0%	.
COC(=O)C(C)N1C(=O)S/C(=C\c2ccc(-c3ccc(C(=O)O)cc3C)o2)C1=O (centres undefined)	?	2.2µM*	2.8µM*	14%	17µM*	.
CC1=NOC(=O)/C1=C\c1ccc(-c2ccc(Br)cc2)o1	-3%	-3%	-11%	-5%	8.5µM*	-41%
CC(=O)OC/C=C(C)/C=C/C=C(C)/C=C/C1=C(C)CCCC1(C)C	.	.	.	.	.	-1%
Cc1ccc(N2CCN(c3nc4ccccc4n4nnnc34)CC2)c(C)c1	.	.	.	.	-7%	3%
COC(=O)c1c(C)[nH]c(O)c1C=Nc1ccc(C(C)C)cc1	?	?	?	13%	8.5µM*	14%
Cc1cc(=O)oc(C)c1C(=O)Nc1ccc2ncccc2c1	-3%	2%	9%	3%	-1%	7%
COc1cccc(NC(=O)NC2CCCCCCC2)c1	?	?	3.5µM*	28%	11µM*	.
O=C(Nc1ccc2c(c1)CCC2)c1ccc(Cl)nc1	?	?	15%	12%	12µM*	?
COc1ccc(Cl)cc1S(=O)(=O)Nc1cccc(-c2ccc(N3CCOCC3)nn2)c1	.	.	.	.	19µM*	.
CN(C)c1ccc(/C=N/NC(=O)c2cc(=O)[nH]c3ccccc23)cc1	5%	-1%	-3%	0%	-13%	.
Cc1ccc(OC(=O)c2ccc(C)c([N+](=O)[O-])c2)cn1	1%	-4%	-1%	7%	?	11%
Cc1c(Cl)cccc1NC(=O)NCCOCCn1c(=O)oc2ccccc21	.	.	.	.	-9%	0%
SMILES	ELG1 genotox	Rab9 prom act	NPC1 prom act	p53 reactivator	FLuc counter	SMN2 splice enh
COc1ccc(-c2nn(-c3ccccc3)cc2C(=O)N2CCOCC2)cc1	-5%	8%	-4%	-1%	6%	-4%
O=c1oc(Nc2cccc(Cl)c2)nc2ccccc12	13µM*	0.79µM*	2.8µM*	10%	-25%	11µM*
COc1ccc(CN(Cc2ccco2)c2cnc(S(C)(=O)=O)nc2C(=O)Nc2ccc(C)c(C)c2)cc1	.	.	.	.	-7%	.
Cc1cc(N/N=C/c2ccc(Cl)cc2Cl)nc(NCc2ccccc2)n1	-9%	-10%	-9%	3%	?	-49%
CSc1ccccc1C(=O)N1CCCC(CNC(=O)c2ccc(F)cc2)C1 (centres undefined)	-1%	-1%	-1%	15%	-10%	.
CC(N)(C(=O)O)c1cccc(CC(=O)O)c1 (centres undefined)	.	.	.	.	.	0%
C=CCNC(=O)COC(=O)C1CCN(S(=O)(=O)c2ccc3c(c2)OCCO3)CC1	6%	27%	0%	-5%	?	.
Cc1nn(C(C)C(=O)NC2CCC(C)CC2)c(=O)c2nn(-c3ccccc3)c(C)c12 (centres undefined)	9%	24%	?	6%	?	.
Cc1cc(C(=O)CN2CCCCC2)c(C)n1-c1ccc(F)cc1	13%	?	?	?	?	?
CCc1ccc(-c2nc(CCl)cs2)cc1	?	?	?	?	3.8µM*	.
O=C(Nc1nnc(C2CC2)s1)c1ccco1	?	3.2µM*	?	8%	?	30%
CN(CC1CCCCO1)C(=O)c1cc(COc2ccc(F)cc2Cl)on1 (centres undefined)	-2%	2.8µM*	?	-12%	?	.
Cc1cccc(-c2noc(CSc3ccccc3)n2)c1	?	3.5µM*	2.5µM*	?	9.5µM*	?
CCc1ccc2occ(CC(=O)Nc3sc4c(c3C(=O)NCCOC)CCCC4)c2c1	.	.	.	.	-9%	11%
O=C(c1cc(C(F)(F)F)cc(C(F)(F)F)c1)N1CCC2(CCCN(c3ncccn3)C2)CC1	.	.	.	.	.	-19%
